Screen size: about 190,000 compounds; about 1,300 (0.68%) were called active. The sample holds actives, similar compounds and a random draw of the others, so the mix is not that of the screen. Values without a mark were called inactive. No stated cut-off is given here; in the data, active means inhibition above about 50%; inactive means the rest.
biological target: Mannose-6-phosphate isomerase (Homo sapiens) (UniProt P34949); assay: human PMI inhibitors, high substrate, primary screen, biochemical, fluorescence intensity, high mannose 6-phosphate (AID 1220); conditions: recombinant PMI enzyme, coupled fluorescence intensity; at 20 µM; hits give high values
Sequence (P34949 whole entry, looked up): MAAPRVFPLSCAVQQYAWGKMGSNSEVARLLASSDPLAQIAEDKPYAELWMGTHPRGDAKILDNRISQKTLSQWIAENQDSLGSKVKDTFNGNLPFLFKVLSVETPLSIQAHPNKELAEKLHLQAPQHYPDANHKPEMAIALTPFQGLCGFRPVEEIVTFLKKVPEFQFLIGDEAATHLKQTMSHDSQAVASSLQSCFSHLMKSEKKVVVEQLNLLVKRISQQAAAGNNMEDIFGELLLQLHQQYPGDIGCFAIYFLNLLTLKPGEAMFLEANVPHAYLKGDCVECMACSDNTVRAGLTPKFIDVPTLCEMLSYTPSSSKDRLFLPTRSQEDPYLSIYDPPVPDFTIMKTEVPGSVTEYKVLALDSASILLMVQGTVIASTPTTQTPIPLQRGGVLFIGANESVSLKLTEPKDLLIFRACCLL

Row | SMILES | inhibition
1 | O=C(O)/C(=C\c1ccc(Cl)c([N+](=O)[O-])c1)c1ccc(S(=O)(=O)N2CCCCC2)s1 | 57% (active)
2 | CN(C)CCCN(C(=O)COc1ccccc1)c1nc2c(F)cccc2s1 | -2.9%
3 | Cc1ccc(-c2ccc(/C=N/N3C(=O)C4C5C=CC(C6CC56)C4C3=O)o2)c([N+](=O)[O-])c1 (centres undefined) | 50.8% (active)
4 | Cc1ccc(-c2cc(C(=O)O)n(-c3ccc(S(N)(=O)=O)cc3)n2)cc1 | -17.2%
5 | COc1ccc(OC)c(S(=O)(=O)Nc2ccccc2C)c1 | 10.8%
6 | CCOc1cc(NC(=S)NCCCN2CCOCC2)c(OCC)cc1NC(=O)c1ccccc1 | 24.1%
7 | Cc1sc2nc3c(C(=O)N4CCCC4)cc(C(=O)c4ccccc4O)cn3c(=O)c2c1C | 7.7%
8 | CCSc1nc2sc3c(c2c(=O)n1C1CCCCC1)CCN(C)C3 | -33.5%
9 | CCn1c(=O)cc(SCC(=O)N2CCN(C)CC2)c2ccccc21 | -10.8%
10 | CCOc1ccc(S(=O)(=O)n2cc(F)c(=O)[nH]c2=O)cc1 | 11.2%
11 | Cc1c(NC(=O)Oc2ccccc2)sc(=S)n1C | -4.6%
12 | Cc1cc(N)ccc1-n1c(C)ccc1C | 69.4% (active)
13 | Nc1ccc(N2CCCCC2)cc1N1CCCCC1 | 46.4%
14 | Cc1cc(C(=O)COc2cccnc2[N+](=O)[O-])c(C)n1Cc1cccs1 | 64.4% (active)
15 | COc1ccc(NC(=O)COC(=O)[C@@H]2CCCN2S(=O)(=O)c2ccccc2F)c(OC)c1 | -1.3%
16 | Cc1nc2ccccc2nc(C)c1=NO | 54.2% (active)
17 | O=C(c1ccc(Cl)nc1)N1CCc2ccccc2C1 | 5.7%
18 | CC(NC(=O)CSCc1ccccc1Br)c1ccccc1 (centres undefined) | 4.4%
19 | Cc1ccc(C)c(CN2CCNC2=O)c1 | -0.9%
20 | CCc1nc2ccccc2c(C(=O)Oc2cccc3cccnc23)c1C | 7.3%
21 | CCC(=O)Nc1c(C#N)c2nc3ccccc3nc2n1-c1ccccc1C | 24.5%
22 | CCC(=O)Nc1ccc(S(=O)(=O)NCc2ccco2)cc1 | -9.3%
23 | CC(Oc1ccc(Br)cc1)C(=O)NCc1ccccn1 (centres undefined) | -0.8%
24 | CC(C)(C)NC(=O)CSc1nc(N)cc(=O)[nH]1 | 0.4%
25 | O=C1S/C(=C\c2ccc(N3CCOCC3)o2)C(=O)N1Cc1ccc(F)cc1 | 57.3% (active)

Row | SMILES | inhibition
26 | COc1ccc(NC(=S)N(CCN2CCOCC2)Cc2cc3cc4c(cc3[nH]c2=O)OCO4)cc1 | 14.7%
27 | O=C1C2C3C=CC(C4CC34)C2C(=O)N1/N=C/c1ccc(-c2ccc(F)cc2[N+](=O)[O-])o1 (centres undefined) | 14.4%
28 | CN(C)c1nc(-c2ccccc2)ncc1S(=O)(=O)c1ccccc1 | 14.6%
29 | CNc1ccc(Br)cc(C(=O)/C=C/c2cccc(Cl)c2Cl)c1=O | 24.7%
30 | Cc1cccc(NCc2ccccc2O)c1C | 25.8%
31 | CCCOC1(NC(=O)c2ccccc2)C(C)=CC(=O)C=C1C | 55.4% (active)
32 | CCOc1ccccc1/C=N/NC(=O)c1cccc(S(=O)(=O)N(CC)CC)c1 | 5.1%
33 | CSc1nc2c(cc1C#N)CCCCC2 | -0.4%
34 | O=C(NC1CCN(S(=O)(=O)c2ccccc2)CC1)C1CCCCC1 | 7.7%
35 | S=C(NCc1ccc(Cl)c(Cl)c1)Nc1ccc2c(c1)OCO2 | 10.2%
36 | Cc1nn(C)c(C)c1N=Cc1c(O)ccc2ccccc12 | 50.3% (active)
37 | COc1ccc(N/C=C(\C(C)=O)c2ccc(OC)c(OC)c2)cc1OC | 42.8%
38 | CC1=C(n2nnc([N+](=O)[O-])n2)C(c2cccnc2)C(C#N)=C(N)O1 (centres undefined) | 59.9% (active)
39 | CC(=O)NCC(=O)OCC(=O)Nc1ccc(C(C)=O)cc1 | -8.8%
40 | O=C(Nc1ccc(NC(=O)C2CCCN2C(=O)OCc2ccccc2)cc1)c1ccco1 (centres undefined) | -8.3%
41 | CCN1C(=O)/C(=C/C=C2/Sc3ccccc3N2CCO)SC1=S | 8.4%
42 | CCCc1ccc(C#N)c(SC2CC(=O)N(c3ccc(OC)cc3)C2=O)n1 (centres undefined) | 40.6%
43 | O=C(CSc1nnnn1CCCO)Nc1ccc2c(c1)OCO2 | -12.3%
44 | O=[N+]([O-])c1cccc(S(=O)(=O)c2cccc([N+](=O)[O-])c2)c1 | -1.5%
45 | Cc1ccccc1NC(=S)N1CCN(C(=O)c2ccco2)CC1 | 5.1%
46 | COCc1cc([C@@H]2C[C@H]3CN(c4ccccc4)C(=O)[C@]34CCCN24)ccc1OC | 13.6%
47 | COc1ccccc1-n1c(C)c2c(OC)cccc(=O)c2c1C | 54.7% (active)
48 | Cc1c(N=c2scc(-c3ccccc3)n2C)c(=O)n(-c2ccccc2)n1C | -10.5%
49 | CN(C=[N+](C)C)c1cccc2c1C(=O)c1ccccc1C2=O | 39.3%

Source: PubChem BioAssay AID1220 (Sanford-Burnham Center for Chemical Genomics, 2008)
